From PubChem BioAssay (EPA / NIEHS)
“And” between values parts separate entries of the source, which are not always exact repeats. Identical values can stand only once. Results filed as inconclusive are left out. Some compounds were tested as several samples or in several runs, with calls that do not always agree. The source made the active and inactive calls. How the source made its calls: active means hit-call score of the fitted dose curve at least 0.9, where 1 is the maximum; inconclusive means response in the unintended direction; inactive means score below 0.9.

These compounds were tested on frog Estrogen Receptor (ER2), gene 100174814 (assay: ATG_frER2_XSP2: Attagene TRANS-FACTORIAL Multi-Species (XSP2) HepG2 Assay for frog Estrogen Receptor (ER2) (AID 2283828)).
Description: ATG_XSP2_multi-species_TRANS is a cell-based, multiplexed assay created by modifying the existing Attagene TRANS-FACTORIAL system to include a panel of nuclear receptors from some or all the following species: human (Homo sapiens), mouse (Mus musculus), frog (Xenopus laevis), zebrafish (Danio rerio), chicken (Gallus gallus), and turtle (Chrysemys picta). The ECOTOX-FACTORIAL format uses HepG2, a human liver cell line, with measurements taken at 24 hours after chemical dosing in a 24-well plate. Xsp2 included 3 nM 6-alpha-fluorotestosterone and 1.5 nM norgestrel to stimulate the androgen receptor.ATG_frER2_XSP2 is one of 29 assay components measured or calculated from the ATG_XSP2_multi-species_TRANS assay. It is designed to make measurements of mRNA induction, a form of inducible reporter, as detected with fluorescence intensity signals by Reverse transcription polymerase chain reaction (RT-PCR) and Capillary electrophoresis technology.The assay endpoint ATG_frER2_XSP2 was analyzed in the positive analysis fitting direction relative to DMSO as the negative control and baseline of activity. Using a type of inducible reporter, measures of mRNA for gain-of-signal activity can be used to understand the reporter gene at the transcription factor-level as they relate to the gene ER. Furthermore, this assay endpoint can be referred to as a primary readout, because this assay has produced multiple assay endpoints where this one serves a reporter gene function. To generalize the intended target to other relatable targets, this assay endpoint is annotated to the nuclear receptor intended target family, where the subfamily is steroidal.
Human liver HepG2 cells are transiently transfected with multiple reporter transcription units (MRTUs) in 6-well plates using FuGene 6 reagent (Roche; 3 ml FuGene/1 mg DNA). The MRTU constructs are regulated by a cis-regulating element (promoter). […] A major difference between the CIS and TRANS system is that in CIS activities of endogenous TFs are measured, whereas the TRANS assay evaluates changes in activities of exogenous, chimeric NR-Gal4 proteins. […] At the end of 24 hour incubation, total RNA was isolated using TriZol reagent (Invitrogen). The isolated RNA is then reverse-transcribed using oligo(dT) primer and Mo-MLV reverse transcriptase (Invitrogen) with DNAse I (Ambion) treatment for 30 min. The one-tenth of the produced cDNA was amplified by PCR using Taq DNA polymerase (Invitrogen) and two reporter sequence-specific primers. The PCR products were fluorescently labeled by primer extension with 6-arboxyfluorescein (6-FAM) 5'-labeled reporter sequence-specific primer (2 min at 95 C, 20 s at 68 C and 10 min at 72 C) and these products were digested with 5U of HpaI (New England Biolabs) for 2h at 37 C. The fragments were purified using Qiaquick PCR columns (Qiagen), analyzed on an ABI 3130xL genetic analyzer (Applied Biosystems) with peak positions identified by using a set of X-rhodamine (ROX)-labeled MapMarker1000 molecular weight standards (BioVentures). The raw capillary electrophoresis data was processed using Attagraph software (Attagene).
`CC(c1ccc(O)cc1)(c1ccc(O)cc1)c1ccc(O)cc1` was tested, and the outcome was “inactive”. For `CC(C)(O)C(=O)Nc1ccc([N+](=O)[O-])c(C(F)(F)F)c1`, the outcome was “inactive”. `C[C@]12CCC(=O)C=C1CC[C@@H]1[C@@H]2CC[C@]2(C)C(=O)CC[C@@H]12` was tested, and the outcome was “inactive” and the AC50 was 552 nM (active). In the case of `c1cc2ccc3cccc4ccc(c1)c2c34`, the outcome is reported as “inactive” and the AC50 is reported as 5720 nM (active). In the case of `CCOC(=O)C(O)(c1ccc(Cl)cc1)c1ccc(Cl)cc1`, the AC50 is reported as 9.66 µM (active) and 8.68 µM (active). For `Clc1ccc(C(c2ccccc2Cl)C(Cl)(Cl)Cl)cc1` (centres undefined), the AC50 was 824 nM (active). `Cc1cc(-c2ccc(N)c(C)c2)ccc1N` was tested, and the AC50 was 22.1 µM (active) and 10.6 µM (active). `Oc1ccc(C(c2ccc(O)cc2)(C(F)(F)F)C(F)(F)F)cc1` was tested, and the AC50 was 151 nM (active) and 386 nM (active). In the case of `C[C@]12CCC(=O)C=C1CC[C@@H]1[C@@H]2CC[C@@]2(C)[C@H]1CC[C@]2(C)O`, the AC50 is reported as 11.6 nM (active). For `CC(C)(c1ccccc1)c1ccc(O)cc1`, the AC50 was 1560 nM (active). In the case of `ClC(Cl)=C(c1ccc(Cl)cc1)c1ccc(Cl)cc1`, the AC50 is reported as 10000 nM (active). With `CCC(=O)O[C@H]1CC[C@H]2[C@@H]3CCC4=CC(=O)CC[C@]4(C)[C@H]3CC[C@]12C` the AC50 was 29.8 nM (active).
